Test in all cases: PBM binding z-score (relative to random genomic background probes); higher = stronger binding; sequences stand for … in GC…GCGATTGACAGCGTAGAATGAAGG
Assay [1] deals with LXRa homodimer (NR concentration 270 nM). A digest of the protocol:
(§1)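 Binding z-scores were set against random background probes. The data came from custom Agilent 4×180K protein-binding microarrays carrying double-stranded probes with 34-nt variable regions, incubated 1 h with ligand-free nuclear receptor dimers. Partner-specific antibodies detected binding, and scanned fluorescence was regression-normalized.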

Assay [2] concerns LXRb homodimer (NR concentration 270 nM). Put shortly:
as §1

Assay [3] concerns PPARg:RXRa (NR concentration 180 nM, RXRa partner concentration 90 nM). Put shortly:
as §1

The test system of assay [4] is PPARg:RXRa 270nM:90nM, anti-RXR (NR concentration 270 nM, RXRa partner concentration 90 nM). Put shortly:
as §1

The test system of assay [5] is PPARg:RXRa 30nM:10nM, anti-RXR (NR concentration 30 nM, RXRa partner concentration 10 nM). A digest of the protocol: as §1
Assay [6] deals with PPARg:RXRa 90nM:30nM, anti-RXR (NR concentration 90 nM, RXRa partner concentration 30 nM). A digest of the protocol:
as §1

The subject of assay [7] is PPARg:RXRa DBDmut IVT, anti-RXR (DBD mutation: RXRa K156A/R161A, NR concentration 270 nM, RXRa partner concentration 90 nM). Put shortly:
as §1

The subject of assay [8] is PPARg:RXRa IVT, anti-PPARg (NR concentration 270 nM, RXRa partner concentration 90 nM). Put shortly:
as §1

Assay [9] concerns PPARg DBDmut:RXRa IVT, anti-PPARg (DBD mutation: PPARg1 K132A/R137A, NR concentration 270 nM, RXRa partner concentration 90 nM). Put shortly: as §1
Assay [10] deals with PPARg DBDmut IVT, anti-PPARg (DBD mutation: PPARg1 K132A/R137A, NR concentration 270 nM). A digest of the protocol: as §1
The subject of assay [11] is PPARg homodimer (NR concentration 180 nM). Put shortly: as §1
Assay [12] relates to PXR homodimer (NR concentration 270 nM). Put shortly:
as §1

The test system of assay [13] is RARa homodimer (NR concentration 270 nM). Put shortly:
as §1

Assay [14] deals with RARb homodimer (NR concentration 270 nM). Put shortly:
as §1

The subject of assay [15] is RARb:RXRa (NR concentration 270 nM, RXRa partner concentration 90 nM). Put shortly:
as §1

CGTCAAAGGTCATAGGAGGTCAGTGAAGACAGAT: the PBM binding z-score in assay [1] is 6.84; in assay [2], 3.02; in [3], 8.97; in assay [4], 8.33; in [5] it was 5.97; in [6] it was 7.99. Moreover, the PBM binding z-score in assay [7] is 4.36; in assay [8], 6.23; in [9], 1.59; in assay [10], 3.77; in assay [11], 5.41; in [12], 4.17. Also, the PBM binding z-score in assay [13] was 3.82; in [14] it was 5.95.
On to TCTAGTAGGTCAAAGGTCACACACTCGAAATGCG, for which the PBM binding z-score came out at 5.52 in assay [1]; 2.6 in assay [2]; 11.6 in assay [4]; 13 in assay [5]; 14.2 in assay [6]; 8.19 in [7]. Further, the PBM binding z-score in assay [8] came out at 9.26; in [9], 6.06; in [10] it was 3.11; in assay [11], 7.45; in assay [12] it was 2.56; in assay [13], 5.05. The PBM binding z-score in assay [14] was determined as 5.5.
As to CAAACAAGGTCAAAGGTCAAAGTCGAGCCAACCA, the PBM binding z-score in [1] is 6.4; in [2], 4.04; in assay [3], 13.5; in assay [4], 11; in [5] it was 13.5; in [6] it was 13.5. The PBM binding z-score in assay [7] came to 6.43; in [8] it was 7.85; in assay [9], 4.28; in assay [10], 4.16; in assay [11], 7.37; in assay [12] it was 4.12. In addition, the PBM binding z-score came to 6.18 in assay [13] and 5.66 in [14].
Consider AATACGGGGTCATCGTAGGCCAGAGTACGCACAG, for which the PBM binding z-score in assay [1] turned out to be 4.62; in assay [2] it was 2.94; in assay [3] it was 9.53; in assay [4], 8.49; in assay [5], 6.12; in assay [6], 7.88. The PBM binding z-score turned out to be 4.48 in assay [7]; 5.98 in [8]; 1.67 in assay [9]; 2.1 in [10]; 3.3 in [11]; 1.94 in assay [12]. Further, the PBM binding z-score in [13] was 1.73; in [15], 5.09; in [14], 4.48.
For CGTCAAAGTTCAACTAAGGTCACGTAAAGCACGC, the PBM binding z-score in assay [1] was determined as 8.57; in [2], 2.98; in assay [3] it was 6.26; in assay [4], 6.88; in [5], 3.49; in assay [6], 5.51. In addition, the PBM binding z-score in assay [7] came to 1.14; in [8] it was 3.7; in assay [9], 0.74; in [10], 1.77; in assay [11] it was 6.25; in [12], 12.2. Moreover, the PBM binding z-score was found to be 3.25 in assay [13] and 6.11 in [14].
As for CGTCTAAGGTCATAGGAGGTCAGTGAAGACAGAT, the PBM binding z-score in assay [1] amounted to 5.68; in assay [2], 1.55; in assay [3] it was 6.42; in assay [4] it was 6.7; in assay [5], 3.31; in assay [6], 5.55. Further, the PBM binding z-score in assay [7] was found to be 3.95; in assay [8] it was 4.85; in [9], 1.68; in assay [10], 1.09; in assay [11] it was 6.3; in [12] it was 6.55. The PBM binding z-score in [13] amounted to 3.85; in [15], 5.66; in assay [14], 5.47.
For TGTCAAAGTTCAAAGGTCACGTAAGTATCCACAC, the PBM binding z-score in assay [1] stood at 7.63; in assay [2] it was 3.24; in assay [4], 9.52; in assay [5], 7.66; in assay [6] it was 10.2; in [7] it was 1.46. For the same sequence, the PBM binding z-score was 6.64 in assay [8]; 4.45 in [9]; 3.14 in assay [10]; 6.73 in [11]; 5.82 in [12]; 5.52 in assay [13]. In [14], this sequence displayed a PBM binding z-score of 5.93.
With TGTCAAAGGTCAAAGGTAACGTAAGTATCCACAC, the PBM binding z-score in assay [1] stood at 4.19; in assay [2], 4.32; in [4], 9.9; in assay [5] it was 8.47; in assay [6] it was 10.5; in [7] it was 4.01. Also, the PBM binding z-score in assay [8] was found to be 7.56; in assay [9], 5.45; in assay [10] it was 6.39; in [11], 5.28; in assay [12], 1.31; in [13], 3.71. The PBM binding z-score in [14] was 5.11.
As to CCTTAGGGGTCACTCCAGGTTATAGCATCGGAGT, the PBM binding z-score in assay [1] is 3.9; in assay [2], 1.26; in assay [3] it was 7.77; in assay [4], 7.74; in assay [5], 4.31; in assay [6], 6.51. Moreover, the PBM binding z-score in [7] worked out at 3.7; in assay [8], 5.37; in [9], 2.85; in [10], 0.901; in [11], 3.42; in assay [12] it was 0.789. In addition, the PBM binding z-score in [13] worked out at 1.3; in assay [15], 5.36; in assay [14] it was 4.71.
For CAAACGAGGTCACGAAAGGTCAAAGTCGAATGAC, the PBM binding z-score amounted to 9.67 in assay [1]; 3.56 in assay [2]; 10.1 in assay [3]; 8.71 in [4]; 6.72 in assay [5]; 8.74 in assay [6]. The PBM binding z-score in assay [7] worked out at 6.75; in assay [8], 7.7; in [9], 2.28; in assay [10] it was 3.02; in [11] it was 7.67; in assay [12], 9.37. Also, the results for the PBM binding z-score in assay [13] and in [14] were 5.09 and 6.1, respectively.

Values taken from the supplement of paper PMC6555819.
